Drawing on PubChem BioAssay AID623877 (Johns Hopkins Ion Channel Center, 2012), this text covers B-score for ten molecules.

SMILES strings stand for the structures. About 1,000 (0.29%) of roughly 340,000 compounds were called active.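 How the source made its calls: active means fluorescence-ratio B-score plate-corrected deviation score at least 3 library SD below zero, with starting fluorescence score within 5 deviations; inactive means the rest.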 Only a selection was taken, and actives are over-represented in it overall.

For the experiment, the target named is Anoctamin-1 (Mus musculus) (UniProt Q8BHY3). Put plainly: mouse ANO1 channel activation – cell-based, HTS, primary screen (AID 623877).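 On B-score: channel opened by trigger with iodide after compound preincubation; score built on the fluorescence ratio of max minus min over baseline; more negative score means more quench and so TMEM16A activation or potentiation.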 The conditions noted are these: HEK293 TMEM16A/YFP-H148Q/I152L, iodide quench fluorescence, at 10 µM; stronger effect = lower value.
Anoctamin-1 (Mus musculus), sequence (Q8BHY3 whole entry, looked up): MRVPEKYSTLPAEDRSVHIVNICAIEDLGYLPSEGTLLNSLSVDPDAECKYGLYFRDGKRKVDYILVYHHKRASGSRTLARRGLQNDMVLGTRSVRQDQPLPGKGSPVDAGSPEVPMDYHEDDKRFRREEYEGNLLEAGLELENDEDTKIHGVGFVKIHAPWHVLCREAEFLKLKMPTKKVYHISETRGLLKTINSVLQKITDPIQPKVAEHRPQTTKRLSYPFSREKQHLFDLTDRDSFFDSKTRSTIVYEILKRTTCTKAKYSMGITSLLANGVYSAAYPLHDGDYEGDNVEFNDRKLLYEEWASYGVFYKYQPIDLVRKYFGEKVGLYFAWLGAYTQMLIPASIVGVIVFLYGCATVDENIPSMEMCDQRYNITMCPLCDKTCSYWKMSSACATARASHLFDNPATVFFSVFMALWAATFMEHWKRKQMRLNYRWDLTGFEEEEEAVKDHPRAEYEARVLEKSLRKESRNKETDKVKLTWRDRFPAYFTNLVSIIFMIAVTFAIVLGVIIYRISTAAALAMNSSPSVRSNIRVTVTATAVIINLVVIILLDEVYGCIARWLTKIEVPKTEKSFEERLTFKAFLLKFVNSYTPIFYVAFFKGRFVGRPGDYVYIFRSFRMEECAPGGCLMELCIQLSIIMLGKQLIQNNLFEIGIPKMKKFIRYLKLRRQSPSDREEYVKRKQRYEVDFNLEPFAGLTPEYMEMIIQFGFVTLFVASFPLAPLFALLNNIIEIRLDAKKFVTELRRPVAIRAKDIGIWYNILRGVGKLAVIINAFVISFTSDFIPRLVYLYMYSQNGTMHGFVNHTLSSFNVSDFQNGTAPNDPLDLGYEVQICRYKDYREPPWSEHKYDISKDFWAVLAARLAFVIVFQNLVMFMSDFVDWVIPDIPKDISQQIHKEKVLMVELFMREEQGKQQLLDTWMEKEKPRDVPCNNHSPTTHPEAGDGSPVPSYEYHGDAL
In the case of `Cc1nc2ccccn2c1P(=S)(N1CCCCC1)N1CCCCC1`, the B-score was -9.49 (active).

`C=Cn1ccnc1P(=S)(c1cc(N(CC)CC)ns1)c1nccn1C=C`: the B-score entry was “inactive”.

On to `O=C(CSC1c2ccccc2-c2ccccc21)N/N=C/c1ccccc1`, for which the B-score result was “inactive”.

Take `CC1C(=O)OC2CCN3CC=C(COC(=O)C(C)(O)C1(C)O)C23` (stereo not given): the B-score entry was “inactive”.

Turning to `Cc1cc(C)cc(NC(=S)NC2CC3CCCC(C2)N3Cc2cccs2)c1` (stereo not given), the B-score entry is “inactive”.

As to `Cc1cc2ccccn2c1C(C[N+](=O)[O-])c1c(F)cccc1Cl` (stereo not given), the B-score result is “inactive”.

For `CC(=O)C1(O)CCC2C3CCC4=C(Cl)C(=O)CCC4(C)C3CCC21C` (stereo not given), the B-score is -5.25 (active).

On to `COc1ccc(C(=O)C2CN(C)CC2C(=O)c2ccc(OC)cc2)cc1` (stereo not given), for which the B-score result is “inactive”.

As to `Cc1nn(Cc2ccccc2Cl)c(Cl)c1C(=O)OC(C(=O)NC(N)=O)C(C)C` (stereo not given), the B-score entry is “inactive”.

For the molecule `CCN(CC)P(=O)(Oc1cccc(C)c1)N(CC)CC`, the B-score result is “inactive”.
